Rows were chosen to be rich in hits. Some 3.5% of all compounds tested hit in one or more screens of this group.
FBW7 activator: human FBW7 E3 ligase activation, primary screen. 0.13% of 650,000 active. AlphaScreen FBW7–phospho-cyclin E peptide binding, activator screen. Q969H0. normalized activity (activation), % at 26.1 µM; in the data active means normalized activity above about 1.9%;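 further: purified mutant Fbw7 with reduced substrate affinity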
Target sequence (Q969H0 whole entry, looked up): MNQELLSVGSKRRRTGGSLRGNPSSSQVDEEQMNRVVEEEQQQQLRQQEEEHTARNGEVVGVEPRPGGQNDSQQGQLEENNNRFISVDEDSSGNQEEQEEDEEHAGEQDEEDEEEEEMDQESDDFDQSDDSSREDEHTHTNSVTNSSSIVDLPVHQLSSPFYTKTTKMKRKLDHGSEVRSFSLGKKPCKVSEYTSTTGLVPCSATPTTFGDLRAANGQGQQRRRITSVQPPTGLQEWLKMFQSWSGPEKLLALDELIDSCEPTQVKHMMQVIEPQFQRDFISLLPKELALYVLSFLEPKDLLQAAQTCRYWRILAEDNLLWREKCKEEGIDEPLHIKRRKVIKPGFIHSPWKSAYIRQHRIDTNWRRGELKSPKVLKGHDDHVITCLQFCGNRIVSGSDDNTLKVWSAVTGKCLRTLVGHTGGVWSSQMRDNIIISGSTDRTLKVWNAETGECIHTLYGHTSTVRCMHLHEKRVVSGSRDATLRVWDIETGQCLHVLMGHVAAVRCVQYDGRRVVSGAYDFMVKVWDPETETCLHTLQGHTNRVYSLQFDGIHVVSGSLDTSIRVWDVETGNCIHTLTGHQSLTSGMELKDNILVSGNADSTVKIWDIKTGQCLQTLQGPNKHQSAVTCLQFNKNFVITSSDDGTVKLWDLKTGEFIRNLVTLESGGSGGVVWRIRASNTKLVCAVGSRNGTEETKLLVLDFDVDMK
TEAD-YAP block: TEAD-YAP interaction inhibition. HEK-TIYL cells, TEAD-Gal4/YAP UAS-luciferase luminescence. inhibition, % at 9.12 µM. 1.4% of 640,000 active. AID 1259422; in the data active means inhibition above about 32%;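 further: 0% = median of test compound wells and 100% = reference inhibitor wells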
MITF primary: blocks human microphthalmia-associated transcription factor. AID 1259374. AlphaScreen MITF homodimerization, bead proximity signal. inhibition, % at 2.6 µM. O75030. 0.91% of 650,000 active; in the data active means inhibition above about 50%;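 further: 0% = vehicle wells with protein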
GPR151 ag: activates the human receptor GPR151; 1% of 650,000 active; AID 1508602; Q8TDV0; activation, % at 11.2 µM; PathHunter beta-arrestin GPR151 cells, luminescence; in the data active means activation above about 4.9%;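 further: 0% = median of compound wells and 100% = cells with positive control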
GPR151 confirm: human GPR151 activation, confirmation screen | shares compounds with GPR151 ag | 6,700 tested, under 10 active | activation, % at 11.2 µM | GPR151 PathHunter beta-arrestin cells, luminescence, 90 min; % of EA-reagent control over plate median | AID 1508609;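 active means mean percent activation across replicates above the confirmation screen cutoff of 4.91%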
GPR119 counter: counter-screen for GPR151 activators: effect on human GPR119. 0.3% of 6,700 active. AID 1508611. shares compounds with GPR151 ag. activation, % at 11.2 µM. GPR119 PathHunter beta-arrestin cells, luminescence, 90 min; 0 = compound-well median, 100 = enzyme-acceptor control;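 active means mean percent activation in the counterscreen above 29.09%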;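 further: counterscreen on off-target GPR119 to flag nonselective hits from the GPR151 activator screen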
Starred values were filed as active, the others as inactive; x = not tested or not shown; ! = not active in a repeat.

SMILES	FBW7 activator	TEAD-YAP block	MITF primary	GPR151 ag	GPR151 confirm	GPR119 counter
CCN(CC)c1ccc(C(c2c(C)n(C)n(-c3ccccc3)c2=O)c2c(C)n(C)n(-c3ccccc3)c2=O)cc1	0	23	13	2	x	x
CCCCCn1c(=O)c2c(nc3n(C)c(C)c(C)n23)n(C)c1=O	0	2	-6	-1	x	x
CC(=O)N(C)c1ccccc1NC(=O)CCl	0	-9	-12	8.7*	0	4
CC(C)(C)c1ccc(OCC(O)CNC2CCCC2)cc1 (centres undefined)	0	-2	-7	12*	0	15
C=CCOc1c(/C=C2/SC(=S)N(CCC(=O)O)C2=O)cccc1OC	-1	-2	-23	-1	x	x
Fc1ccc(-c2[nH]ncc2CNC23CC4CC(CC(C4)C2)C3)cc1	1	12	32	0	x	x
CCOC(=O)C1=C(c2ccccc2)N=c2s/c(=C\c3ccco3)c(=O)n2C1c1cc(C(C)C)c(OC)cc1C (centres undefined)	0	-18	15	0	x	x
C#CCN1CCc2cc(OC)c(OC)cc2C1C (centres undefined)	0	-10	-10	6.4*	2	4
COc1ccc(CN2CCNC(=O)C2CC(=O)NCCSC)c(OC)c1 (centres undefined)	0	5	-1	-1	x	x
CCCCC[C@H](O)/C=C/[C@H]1C=CC(=O)[C@@H]1CCCCCCC(=O)OCC	x	x	0	4.9*	1	3
COc1ccccc1NC(=O)Cn1cnc2sc(C(=O)Nc3cccc(C(F)(F)F)c3)c(C)c2c1=O	0	1	-5	-1	x	x
Cc1cccn2c(CNCCc3ccccn3)c(C(=O)N3CCOCC3)nc12	0	-6	-9	5.9*	0	3
O=C(Nc1ccccc1C(=O)O)c1ccc[n+]([O-])c1	0	-4	3	-3	x	x
CCOc1ccc(NC(=O)CC2SC(=O)NC2=O)cc1 (centres undefined)	0	6	-4	0	x	x
CC(C)N(C)Cc1nnnn1CC(=O)N1CCN(c2ccccc2O)CC1	0	6	-12	5.0*	1	-1
COc1ccc(C(=O)NCC(C)C)cc1[N+](=O)[O-]	0	1	12	1	x	x
COC(=O)C(NS(=O)(=O)c1ccc([N+](=O)[O-])cc1)c1ccccc1 (centres undefined)	0	9	-2	9.3*	0	3
CCOc1cc(C=O)c(Br)cc1OC	0	3	9	1	x	x
Cc1nc2c(c(=O)[nH]1)CCN(Cc1ccc3ncccc3c1)C2	0	0	5	6.5*	0	-2
CC(=O)Nc1ccc(N(CC(O)Cn2c3ccc(Cl)cc3c3cc(Cl)ccc32)S(=O)(=O)c2ccc(C)cc2)cc1 (centres undefined)	0	2	0	0	x	x
COc1ccc(C(=O)CSc2nncn2C)c(OC)c1	0	-3	0	-1	x	x
Cc1cc(C)c(S(=O)(=O)N(CCc2ccccc2)CC(=O)O)c(C)c1	0	0	-7	1	x	x
CCCCc1c(C)c(C#N)c2nc3ccccc3n2c1N1CCN(CCOc2ccc(C)cc2)CC1	0	1	10	0	x	x
CCOc1ccc(CN2CCN(Cc3cnc(N(C)C)s3)CC2CCO)cc1 (centres undefined)	0	-6	-5	5.7*	0	0
NC(=O)/C(=N/O)c1nc(-c2ccc(Br)cc2)cs1	0	9	-4	0	x	x
SMILES	FBW7 activator	TEAD-YAP block	MITF primary	GPR151 ag	GPR151 confirm	GPR119 counter
CN(CC(=O)Nc1ccc(F)cc1)S(=O)(=O)c1cccc2cnccc12	0	21	-2	-2	x	x
CC(C)(C)c1csc(CN2CCN(CC(=O)NC3CCCCC3)CC2)n1	0	1	26	1	x	x
COC(=O)c1ccccc1NC(=O)COc1ccc(F)cc1	0	3	0	-2	x	x
Cc1ccc(-n2ncc3c(SCC(=O)NC(C)(C)C)ncnc32)c(C)c1	0	4	-6	7.2*	0	-4
CC(C)NC(=O)CCc1nnc2n(Cc3ccc(F)cc3)c(=O)c3ccccc3n12	1	5	14	8.0*	1	12
CCCN=C(CC)C1=C(O)CC(C)(C)CC1=O	0	-3	-15	5.4*	-1	-3
COC(=O)C(Sc1cc2c(cc1O)OCO2)(C(F)(F)F)C(F)(F)F	0	3	5	5.3*	0	1
COc1cccc(C(=O)Oc2coc(CSc3nnc(NC(C)=O)s3)cc2=O)c1	0	-2	-5	-1	x	x
OCCNc1nc(Nc2ccccc2)nc2c1ncn2-c1ccsc1	0	59*	13	5.1*	0	-8
O=C1NCC(O)=C1C=NCCO	0	3	11	6.2*	1	3
Cc1cc2ccccc2c(=O)n1CC(=O)N1CCN(c2ccccn2)CC1	0	10	-2	7.2*	0	-9
Cc1ccccc1N(CC(=O)NC(C)(C)C)C(=O)CCC(=O)Nc1nccs1	0	0	8	5.7*	-1	-12
COC(=O)COc1ccc(/C=C2\Oc3cc(OC)ccc3C2=O)cc1OC	0	-1	-10	0	x	x
Cc1ccc(-c2c(Nc3ccccc3F)c(=O)c2=O)cc1C	0	49*	3	5.8*	0	4
N#CC1=C(N)C2=CCCC[C@H]2[C@H](c2cccnc2)C1(C#N)C#N	0	-3	2	0	x	x
Cc1sc2ncn(CC(=O)NCc3ccccn3)c(=O)c2c1C	0	-6	-14	5.1*	0	-11
O=C(O)CN1CCOCCOCCN(CC(=O)O)CCOCCOCC1	0	3	3	5.9*	0	-3
COc1ccc(OC)c(NC(=O)CC2C(=O)NCCN2C(=O)C(F)(F)F)c1 (centres undefined)	1	1	9	7.0*	0	1
O=C(Nc1nc(-c2ccc(I)cc2)cs1)C1CC1	0	-41	13	5.9*	0	9
CCCCOC(=O)c1ccc2c(c1)C(=O)N(c1ccc(C)c(C)c1)C2=O	0	3	7	1	x	x
Cc1ccc(OCCN2CC(C)OC(C)C2)c(C)c1 (centres undefined)	0	2	41	0	x	x
COc1ccc(CN2CCN(Cc3ccccn3)CC2)cc1	0	-3	43	1	x	x
COC(=O)c1c(OCc2ccsc2)cc(=O)n2c1CCN(Cc1nccs1)CC2	0	-4	-7	1	x	x
Cc1cnc(N2CCC(N3CCOCC3)CC2)nc1NCCN(C(C)C)C(C)C	0	1	-9	6.7*	-1	6
CN(CC(=O)NCc1cccnc1)c1nnc(N2CCCC2=O)s1	0	3	10	5.2*	0	4

Screening results (PubChem BioAssay)
